Source: PMC5540273 (PLoS ONE, 2017)

Experiments:
Details in all cases: concentration: 1 μM, replicates: in singlicate; n = 1
BIKE = tested on: T1, BIKE
T1 construct: gene BMP2K

BLK = tested on: BLK
BMPR1A = tested on: BMPR1A
BMPR1B = tested on: BMPR1B
BMPR2 = tested on: BMPR2
BMX = tested on: BMX
BRAF = tested on: BRAF
BRK = tested on: T2, BRK
T2 construct: gene PTK6

BRSK1 = tested on: BRSK1
BRSK2 = tested on: BRSK2
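Note: KINOMEscan kinase panel screen.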

| Structure (SMILES) | %Inh (BIKE) [%] | %Inh (BLK) [%] | %Inh (BMPR1A) [%] | %Inh (BMPR1B) [%] | %Inh (BMPR2) [%] | %Inh (BMX) [%] | %Inh (BRAF) [%] | %Inh (BRK) [%] | %Inh (BRSK1) [%] | %Inh (BRSK2) [%] |
| --- | --- | --- | --- | --- | --- | --- | --- | --- | --- | --- |
| Cc1ccc(NC(=O)Nc2ccc(Cl)c(C(F)(F)F)c2)cc1-c1ccc(C(=O)Nc2ccncc2)cc1 [GSK1398470] | 8 | 7 | 6 | 0 | 0 | 21 | 73 | 29 | 7 | 0 |
| Nc1nccc(-c2c(-c3ccc(F)cc3)ncn2C2CCN(Cc3ccccc3)CC2)n1 [SB-219980] | 0 | 0 | 0 | 2 | 0 | 0 | 0 | 0 | 0 | 0 |
| c1ccc(-c2ccnc3[nH]ccc23)cc1 [SB-693578] | 0 | 4 | 1 | 0 | 47 | 0 | 4 | 14 | 0 | 100 |
| O=C(Nc1n[nH]c2nc(-c3ccco3)c(Br)cc12)C1CCN(Cc2ccccc2)C1.O=C(O)[C@H](O)[C@@H](O)C(=O)O (centres unmarked) [SB-742034] | 0 | 0 | 32 | 10 | 16 | 0 | 0 | 9 | 18 | 37 |
| COc1nccc(-c2c(-c3ccc(F)cc3)ncn2CCCN2CCOCC2)n1 [SB-282852] | 0 | 0 | 0 | 0 | 25 | 0 | 20 | 0 | 0 | 0 |
